High-throughput results as filed in PubChem.
Only some compounds are listed: those with a hit (about 0.47% of all), similar ones and a draw of the others.
A-T KAP1 phos – candidate therapy for ataxia-telangiectasia. AID 485349. Potency, µM (doses to about 57.5 µM), usual class: activators. F2112 A-T fibroblasts, KAP-1 phosphorylation AlphaLISA; neocarzinostatin DNA damage 30 min before lysis. 0.19% of 320,000 active; further: nearly all actives have a fitted effect of over 45% in size
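ATM-like activity read as KAP-1 phosphorylation via AlphaLISA donor/acceptor antibody pairs after lysis and 6 hr at 25C. Cells were ATM-null patient fibroblasts (F2112, hTERT), dosed 60 min, then exposed to the DSB inducer NCS for 30 min.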
Anesthetic bind – candidate novel general anesthetic via apoferritin binding; apoferritin/1-aminoanthracene competitive binding, fluorescence; 0.074% of 350,000 active; AID 485281; Potency, µM (series often up to 77.5 µM), hits mostly inhibitors; P02791; further: nearly all actives have a fitted effect of over 20% in size
Target sequence (P02791 2-175 limits assumed): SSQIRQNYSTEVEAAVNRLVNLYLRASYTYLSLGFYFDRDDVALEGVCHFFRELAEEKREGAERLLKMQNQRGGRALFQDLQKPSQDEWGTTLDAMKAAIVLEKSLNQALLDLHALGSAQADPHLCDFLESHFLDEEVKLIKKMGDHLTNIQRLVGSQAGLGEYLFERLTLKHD
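10 uM apoferritin + 50% sat. 1-AMA, PBS; cpd 10 min RT; Ex380/Em535 endpoint; normalized to free probe vs complex; 4-param Hill fit; propofol titration as pos. ctrl.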
CCT chaperon mod – cytosolic chaperonin activity modulation; purified chaperonin ATPase assay, HTRF ADP detection, 30 min; activity change, % (test concentration not listed), hits read low; 0.3% of 360,000 active; AID 651819; in the data active means activity change below about -30%
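TRiC at 40 or 20 nM final (batch-dependent) in 30 mM Tris pH 7.4, 100 mM KCl, 5 mM MgCl2, 1 mM DTT, with compound at single 76 uM and 10 uM ATP, 30 min at 37 deg C. ADP detected by HTRF Transcreener, 665/615 ratio.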
MmCpn inh – M. maripaludis TRiC chaperonin inhibition; purified Mm-Cpn ATPase, ADP Transcreener TR-FRET; Potency, µM (top dose mostly 76.9 µM), actives largely listed as inhibitors; 0.031% of 330,000 active; AID 504842; further: nearly all actives have a fitted effect of over 80% in size
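TR-FRET (320 nm excitation; 590 and 665 nm emission) reports ADP made from 10 uM ATP by 25 nM enzyme; compounds were preincubated 10 min, reaction run 30 min, both at 37°C.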
Hits are given with their value. Unless noted, the call rests on the fitted dose curve; in most records, active means well fitted curve in the direction sought with a large enough effect; inconclusive means small, poorly fitted or top-dose-only effect, or another doubt; inactive means no such curve, though single readings can be large; an effect the other way counts as inactive or inconclusive.

Screening CCOC(=O)Cn1c(=O)n(CC(=O)OCC)c2ccccc21 returned A-T KAP1 phos inactive, Anesthetic bind inactive, CCT chaperon mod inactive and MmCpn inh inactive.
O=c1c2ccccc2sc2ccc(Cl)cc12 was read as A-T KAP1 phos inactive, Anesthetic bind inactive, CCT chaperon mod inactive and MmCpn inh inconclusive.
C/C(=N\Nc1cc(-c2ccccc2)nc(-c2ccc(Br)cc2)n1)c1cccc(N)c1 was read as CCT chaperon mod -65.4.
Cc1ccc(C2/C(=C(/O)c3ccc(Cl)cc3)C(=O)C(=O)N2CC2CCCO2)o1 (stereo unspecified) was read as A-T KAP1 phos inactive, Anesthetic bind inactive, CCT chaperon mod inactive and MmCpn inh inactive.
Screening CCN(CC)c1ccc(CNc2nc3ccccc3n2CCN2CCOCC2)cc1 returned A-T KAP1 phos inactive, Anesthetic bind inactive, CCT chaperon mod inactive and MmCpn inh inactive.
`CCOC(=O)Cc1ccc(NC(=O)N(Cc2ccc(OC)cc2)C2CCN(C(C)=O)CC2)cc1` gave Anesthetic bind inactive.
CC(=O)OCC(NC(=O)C(CCCCNC(=O)OCc1ccccc1)NC(=O)OC(C)(C)C)C1OC(n2ccc(=O)[nH]c2=O)C(OC(C)=O)C1OC(C)=O (stereo unspecified) was read as Anesthetic bind inactive.
COc1ccc(-c2cc(C(F)(F)F)c(C#N)c(SCC(=O)O)n2)cc1OC was read as A-T KAP1 phos 8.91µM, Anesthetic bind inactive and MmCpn inh inactive.
For CC(=O)N1CCN(C2=NC(=O)/C(=C/c3ccc(OS(=O)(=O)c4ccccc4)cc3)S2)CC1 the results were A-T KAP1 phos inactive, Anesthetic bind inactive, CCT chaperon mod -79.0 and MmCpn inh inactive.
CCOC(=O)c1cnc2c(OC)cccc2c1N1CCN(c2ccccc2F)CC1 was read as Anesthetic bind 8.91µM.
`Cn1nccc1C(=O)Nc1ccc2c(c1)OCO2` gave A-T KAP1 phos inactive, Anesthetic bind inactive, CCT chaperon mod -54.8 and MmCpn inh inactive.
Screening COc1c(N2CCN(C(=S)Nc3ccc(F)cc3)C(C)C2)c(F)cc2c(=O)c(C(=O)O)cn(C3CC3)c12 (stereo unspecified) returned A-T KAP1 phos inactive, Anesthetic bind inactive, CCT chaperon mod inactive and MmCpn inh inactive.
For Cc1onc(-c2ccccc2Cl)c1C(O)c1ccc(F)cc1 (stereo unspecified) the results were A-T KAP1 phos inconclusive, Anesthetic bind inactive, CCT chaperon mod inactive and MmCpn inh inactive.
For C=CCNC(=O)/C(=C\c1ccc(OC)cc1)NC(=O)c1ccc([N+](=O)[O-])cc1 the results were A-T KAP1 phos inactive, Anesthetic bind inactive, CCT chaperon mod -35 and MmCpn inh inactive.
Screening O=C(COC(=O)C(O)c1ccccc1)c1ccc2c(c1)OCCO2 (stereo unspecified) returned A-T KAP1 phos inactive, Anesthetic bind inactive, CCT chaperon mod -39 and MmCpn inh inactive.
Screening CCC1Sc2ccc(S(=O)(=O)Nc3ccc(OC)c(OC)c3)cc2NC1=O (stereo unspecified) returned A-T KAP1 phos inactive, Anesthetic bind inactive, CCT chaperon mod -35 and MmCpn inh inactive.
For COc1ccc2nc(CNC(=O)C3CCC(=O)N(CCc4ccccc4)C3)[nH]c2c1 (stereo unspecified) the results were A-T KAP1 phos inactive, Anesthetic bind inactive, CCT chaperon mod -56.3 and MmCpn inh inactive.
`O=C(C1CCCN(Cc2ccccc2F)C1)N1CCc2ccccc2C1` (stereo unspecified) gave A-T KAP1 phos 39.8µM, Anesthetic bind inactive, CCT chaperon mod inactive and MmCpn inh inactive.
For COc1cccc(-c2cnc3c(NC(C)=O)cc(-c4ccc(C(=O)NC5CC5)cc4)cn23)c1 the results were CCT chaperon mod -35.3.
Screening Cc1ccc(NC(=O)c2cc(-c3ccc(F)cc3)on2)cc1C returned A-T KAP1 phos inactive, Anesthetic bind inactive, CCT chaperon mod inactive and MmCpn inh inactive.
CN(C(=O)CSc1nc2ccc(NC(=O)CCc3ccccc3)cc2s1)c1ccccc1 was read as Anesthetic bind inactive.
For CCC(C)NC(=O)CNC(=S)N(Cc1ccccc1)Cc1cccnc1 (stereo unspecified) the results were A-T KAP1 phos inactive, Anesthetic bind inactive, CCT chaperon mod inactive and MmCpn inh inactive.
For O=C(CN1C(=O)C2(SCC(=O)N2c2ccccc2)c2ccccc21)Nc1ccccc1C(F)(F)F (stereo unspecified) the results were Anesthetic bind inactive.
Screening CCn1c(=O)c2sccc2n2c(CCCC(=O)N3CCN(c4ccc(F)cc4)CC3)nnc12 returned Anesthetic bind inactive.
Screening CN1C(=O)Cc2cc(S(=O)(=O)N3CCN(c4ccc(Cl)cc4)CC3)ccc21 returned A-T KAP1 phos inactive, Anesthetic bind inactive, CCT chaperon mod inactive and MmCpn inh inactive.
For Cc1ccc(C(=O)N2CCC3(CC2)Oc2ccc(F)cc2C(=O)C32CC(c3cccnc3)=NO2)s1 (stereo unspecified) the results were A-T KAP1 phos 40µM, Anesthetic bind inactive, CCT chaperon mod inactive and MmCpn inh inactive.
